From PubChem BioAssay (Tox21)
Several values for one entry are separate records, joined by “and”; a condition that tells them apart may be missing. Equal entries are not always repeated. Results filed as inconclusive are left out. Where a call stands in place of a potency, no number is given. More than one record can exist for a structure, and the calls need not agree. Activity calls are given as the source filed them. Unless noted, calls come from the whole dose curve.

Tests used:
[1] = Nuclear factor erythroid 2-related factor 2/antioxidant responsive element (Nrf2/ARE) small molecule agonists: qHTS cell viability counter screen in human keratinocytes (AID 1919968; active = well fitted curve in the direction sought with a large enough effect in the repeat runs; an effect the other way counts as inactive or inconclusive; note: nearly all actives have a fitted effect of over 55% in size)
In short: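 KeratinoSens cells (HaCaT keratinocytes stably carrying an ARE-luciferase reporter) were seeded at 1,500 cells/well and rested 5 h at 37 C/5% CO2. They were then exposed to compounds in DMSO for 23 h. Viability was read by CellTiter-Fluor fluorescence after 1 h.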

[2] = Nuclear factor erythroid 2-related factor 2/antioxidant responsive element (Nrf2/ARE) small molecule agonists: luciferase reporter gene qHTS assay in human keratinocytes (AID 1919969); note: nearly all actives have a fitted effect of over 35% in size; note: potency is the fitted concentration of half-maximal effect
[3] = biological target: Gonadotropin-releasing hormone receptor (Homo sapiens) (UniProt P30968); experiment: Human gonadotropin-releasing hormone receptor (GnRHR) small molecule agonists, calcium flux assay in GnRHR-HEK293 cells (AID 1920063); note: nearly all actives have a fitted effect of over 35% in size
In short: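 HEK293 cells stably expressing human GnRHR were plated 18 h at 37 °C, loaded with calcium dye 1 h at 37 °C, then given compound in agonist mode; fluorescence (Ex/Em 480/540) read kinetically for 3 min at 1 s intervals.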

[4] = biological target: KiSS-1 receptor (Homo sapiens) (UniProt Q969F8); experiment: Human kisspeptin (KISS1R) small molecule agonists, calcium flux assay in KISS1R-HEK293 cells (AID 1920064; active = well fitted curve in the direction sought with a large enough effect in the repeat runs; an effect the other way counts as inactive or inconclusive)
In short: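 HEK293 cells stably expressing human KISS1R were plated 18 h at 37 °C, loaded with calcium dye for 1 h at 37 °C, then given compound by pin tool. Fluorescence (Ex/Em 480/540) was read kinetically for 3 min.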

[5] = G protein-coupled receptor (GPCR) small molecule agonists, calcium flux assay: HEK293 wild type cell line counter screen (AID 1920065)
In short: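 Cells were plated and cultured 18 h at 37 C/5% CO2, then loaded with calcium dye for 1 h at 37 C. Compounds in DMSO were pin-transferred in agonist mode, and fluorescence (Ex/Em 480/540) was read kinetically for 3 min at 1 s intervals.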

[6] = p53 small molecule agonists, cell-based qHTS assay with human liver microsomes (AID 1963577);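 note: p53 response element beta-lactamase reporter cells with liver microsomes plus NADPH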
In short: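 With metabolic activation: human liver microsomes (0.5 mg/mL final) plus NADPH (0.5 mg/mL final) added alongside compounds to p53RE-bla cells; 16 h 37 C exposure; beta-lactamase read by LiveBLAzer fluorescence.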

[7] = p53 small molecule agonists, cell-based qHTS assay with rat liver microsomes (AID 1963578)
In short: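 Metabolic activation by rat liver microsomes and NADPH, each 0.5 mg/mL final, added right after compounds to p53RE-bla reporter cells (4,000/well, plated 5 h earlier). 16 h at 37 C, then LiveBLAzer substrate for 2 h at room temperature in the dark; fluorescence read-out.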

[8] = p53 small molecule agonists, cell-based qHTS assay with human liver microsomes: qHTS cell viability counter screen (AID 1963579); note: nearly all actives have a fitted effect of over 45% in size
In short: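 Metabolic activation used human liver microsomes and NADPH, both 0.5 mg/mL final, over 16 hours at 37 C on p53RE-bla cells (4,000/well). Cytotoxicity measured by CellTiter-Glo luminescence, 30 min at room temperature.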

[9] = p53 small molecule agonists, cell-based qHTS assay with rat liver microsomes: qHTS cell viability counter screen (AID 1963580); note: nearly all actives have a fitted effect of over 45% in size
In short: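 HCT-116 p53RE-bla, 4,000 cells/well, 5 h pre-incubation; cpd + rat liver microsomes 0.5 mg/mL + NADPH 0.5 mg/mL (final); 16 h, 37 C; CellTiter-Glo, 30 min RT; luminescence.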

[10] = p53 small molecule agonists, cell-based qHTS assay: qHTS cell viability counter screen (AID 1963581); note: nearly all actives have a fitted effect of over 45% in size
In short: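 p53RE-bla HCT-116 cells were exposed to compounds for 16 h at 37 C; after the beta-lactamase FRET read in the same wells, CellTiter-Glo was added and luminescence (intracellular ATP) read after 30 min at room temperature.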

[11] = p53 small molecule agonists, cell-based qHTS assay (AID 1963582; active = well fitted activation curve with a large enough effect in the signal ratio in the repeat runs, not every such curve was filed as active; the % refers to the signal ratio)
In short: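 p53RE-bla beta-lactamase reporter cells rested 5 h at 37 C/5% CO2, then received compounds in DMSO by pin transfer and were incubated 16 h at 37 C. LiveBLAzer B/G FRET substrate was loaded for 2 h at room temperature before fluorescence reading.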

[12] = biological target: 5-hydroxytryptamine receptor 2A (Homo sapiens) (UniProt P28223); experiment: 5-hydroxytryptamine receptor 2A (HTR2A) small molecule antagonists, cell-based qHTS assay (AID 1963586); note: nearly all actives have a fitted effect of over 45% in size
In short: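 Antagonist-mode intracellular calcium assay: DOI (4 nM) added after 5 min compound pre-incubation at room temperature to dye-loaded HTR2A-CHO cells. Fluorescence followed for 3 min, sampled every second.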

[13] = biological target: 5-hydroxytryptamine receptor 2A (Homo sapiens) (UniProt P28223); experiment: 5-hydroxytryptamine receptor 2A (HTR2A) small molecule agonists, cell-based qHTS assay (AID 1963587); note: nearly all actives have a fitted effect of over 30% in size
In short: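 Kinetic calcium-flux fluorescence (2 min, 1 sec intervals) after compound addition in agonist mode. HTR2A-CHO cells were cultured 18 h, then dye-loaded 1 h at 37 C.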

[14] = cAMP Responsive Elements (CRE) small molecule agonists, cell-based qHTS assay (AID 1963590)
In short: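 CRE-bla HEK 293T cells in DMEM with 10% dialyzed FBS, NEAA, pyruvate and 25 mM HEPES were plated 18 h at 37 C/5% CO2, then exposed to compounds in DMSO for 3 h before LiveBLAzer B/G FRET substrate addition.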

[15] = cAMP Responsive Elements (CRE) small molecule antagonists, cell-based qHTS assay (AID 1963591; active = well fitted inhibition curve with a large enough effect in the signal ratio in the repeat runs, not every such curve was filed as active; the % refers to the signal ratio)
In short: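 CRE-bla HEK293T cells were plated 18 h at 37 °C/5% CO2, pinned with compound in DMSO, then stimulated with NKH477 at 0.25 uM final for 3 h. LiveBLAzer B/G FRET substrate was added and plates incubated 2 h at room temperature.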

[16] = biological target: Beta-2 adrenergic receptor (Homo sapiens) (UniProt P07550); experiment: Adrenergic beta2 receptor (ADRB2) small molecule antagonists, cell-based qHTS assay (AID 1963592); note: series mostly up to about 92 µM; nearly all actives have a fitted effect of over 50% in size
In short: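 Cells (CHO, stable ADRB2 overexpression) incubated 18-20hr at 37C; compounds added from DMSO; agonist mix (1nM isoproterenol, 100uM IBMX, 25uM Ro-20-1724) added; 0.5hr RT; d2-cAMP and anti-cAMP-cryptate added; 1hr RT; 665/615 nm read.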

[17] = biological target: Beta-2 adrenergic receptor (Homo sapiens) (UniProt P07550); experiment: Adrenergic beta2 receptor (ADRB2) small molecule agonists, cell-based qHTS assay (AID 1963593);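 note: CHO cells stably overexpressing human ADRB2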
In short: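 CHO cells stably over-expressing ADRB2 were plated overnight at 37C, then dosed with compounds plus a stimulation mix containing 100uM IBMX and 25uM Ro-20-1724 for 0.5hr at room temperature. cAMP was measured by HTRF competition, 1hr.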

[18] = biological target: D(2) dopamine receptor (Homo sapiens) (UniProt P14416); experiment: Dopamine D2 receptor (DRD2) small molecule agonists, cell-based qHTS assay (AID 1963594); note: nearly all actives have a fitted effect of over 35% in size
In short: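 cAMP accumulation in DRD2-HEK293 cells measured by HTRF after 1 h detection; compounds added 10 min before NKH477 (200nM […]) forskolin-analogue stimulation, 30 min at room temperature, with Ro20-1724 present at 0.1 mM final.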

[19] = biological target: D(2) dopamine receptor (Homo sapiens) (UniProt P14416); experiment: Dopamine D2 receptor (DRD2) small molecule antagonists, cell-based qHTS assay (AID 1963595; active = well fitted inhibition curve with a large enough effect in the signal ratio in the repeat runs, with a control signal flat; the % refers to the signal ratio)
In short: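 Antagonism was scored as restored cAMP in HEK293-DRD2 cells. These cells were stimulated with 200 nM NKH477 and 12 nM quinpirole for 30 min at room temperature, in the presence of 0.1 mM Ro20-1724.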

[20] = biological target: Muscarinic acetylcholine receptor M1 (Homo sapiens) (UniProt P11229); experiment: Cholinergic receptor muscarinic 1 (CHRM1) small molecule antagonists, cell-based qHTS assay (AID 1963588); note: nearly all actives have a fitted effect of over 40% in size
In short: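 CHRM1-CHO calcium-flux assay, antagonist mode. Cells were seeded 18 h, dye-loaded 1 h at 37 C and given compound for 5 min at RT, then acetylcholine was added at 50nM. FDSS fluorescence was read 3 min; 15 concentrations, three runs.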

Muscarinic acetylcholine receptor M1 (Homo sapiens), sequence (P11229 whole entry, looked up): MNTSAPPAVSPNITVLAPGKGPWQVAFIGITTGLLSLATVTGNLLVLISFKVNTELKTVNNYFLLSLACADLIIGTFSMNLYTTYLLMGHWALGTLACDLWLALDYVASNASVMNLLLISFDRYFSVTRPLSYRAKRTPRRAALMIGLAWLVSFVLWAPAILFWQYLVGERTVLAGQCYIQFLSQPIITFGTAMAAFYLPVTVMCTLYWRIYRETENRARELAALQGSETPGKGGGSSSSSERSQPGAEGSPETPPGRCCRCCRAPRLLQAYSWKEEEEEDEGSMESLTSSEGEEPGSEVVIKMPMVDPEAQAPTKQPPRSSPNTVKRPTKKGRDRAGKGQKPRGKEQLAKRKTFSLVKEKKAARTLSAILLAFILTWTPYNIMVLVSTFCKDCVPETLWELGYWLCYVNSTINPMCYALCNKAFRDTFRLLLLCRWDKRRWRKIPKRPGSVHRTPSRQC
5-hydroxytryptamine receptor 2A (Homo sapiens), sequence (P28223 whole entry, looked up): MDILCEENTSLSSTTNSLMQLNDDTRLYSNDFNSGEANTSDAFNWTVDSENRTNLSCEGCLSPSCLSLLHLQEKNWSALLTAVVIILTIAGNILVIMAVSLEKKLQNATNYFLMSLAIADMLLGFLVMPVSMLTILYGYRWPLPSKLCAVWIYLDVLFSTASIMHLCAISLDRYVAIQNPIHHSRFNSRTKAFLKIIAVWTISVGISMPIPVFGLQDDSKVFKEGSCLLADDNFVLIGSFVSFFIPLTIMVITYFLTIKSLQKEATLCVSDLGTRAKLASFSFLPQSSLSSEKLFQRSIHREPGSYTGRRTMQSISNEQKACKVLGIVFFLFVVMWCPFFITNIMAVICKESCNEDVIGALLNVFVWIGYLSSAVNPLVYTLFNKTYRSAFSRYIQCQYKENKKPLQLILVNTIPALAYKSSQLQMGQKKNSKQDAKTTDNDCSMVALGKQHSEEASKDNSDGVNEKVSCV
D(2) dopamine receptor (Homo sapiens), sequence (P14416 whole entry, looked up): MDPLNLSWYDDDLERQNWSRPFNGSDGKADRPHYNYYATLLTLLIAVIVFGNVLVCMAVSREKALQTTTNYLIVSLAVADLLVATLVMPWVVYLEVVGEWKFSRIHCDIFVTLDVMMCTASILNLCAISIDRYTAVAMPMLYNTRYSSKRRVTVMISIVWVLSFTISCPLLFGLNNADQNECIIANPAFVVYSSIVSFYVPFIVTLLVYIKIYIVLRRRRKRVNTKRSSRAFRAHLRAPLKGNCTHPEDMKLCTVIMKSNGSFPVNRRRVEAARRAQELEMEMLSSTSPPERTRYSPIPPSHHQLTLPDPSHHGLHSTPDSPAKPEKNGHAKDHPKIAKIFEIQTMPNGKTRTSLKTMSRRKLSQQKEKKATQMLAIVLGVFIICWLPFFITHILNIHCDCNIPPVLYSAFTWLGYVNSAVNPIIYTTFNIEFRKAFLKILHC
KiSS-1 receptor (Homo sapiens), sequence (Q969F8 whole entry, looked up): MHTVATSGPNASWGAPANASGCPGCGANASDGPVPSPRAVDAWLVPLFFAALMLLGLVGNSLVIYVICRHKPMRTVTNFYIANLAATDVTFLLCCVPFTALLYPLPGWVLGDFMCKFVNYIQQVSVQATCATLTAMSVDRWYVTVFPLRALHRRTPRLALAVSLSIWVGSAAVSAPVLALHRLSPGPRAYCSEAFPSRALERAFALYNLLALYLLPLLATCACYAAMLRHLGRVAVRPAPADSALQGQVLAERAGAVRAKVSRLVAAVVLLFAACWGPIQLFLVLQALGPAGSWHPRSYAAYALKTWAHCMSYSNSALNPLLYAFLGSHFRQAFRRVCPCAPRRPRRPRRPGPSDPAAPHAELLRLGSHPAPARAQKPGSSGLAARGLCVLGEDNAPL
Beta-2 adrenergic receptor (Homo sapiens), sequence (P07550 whole entry, looked up): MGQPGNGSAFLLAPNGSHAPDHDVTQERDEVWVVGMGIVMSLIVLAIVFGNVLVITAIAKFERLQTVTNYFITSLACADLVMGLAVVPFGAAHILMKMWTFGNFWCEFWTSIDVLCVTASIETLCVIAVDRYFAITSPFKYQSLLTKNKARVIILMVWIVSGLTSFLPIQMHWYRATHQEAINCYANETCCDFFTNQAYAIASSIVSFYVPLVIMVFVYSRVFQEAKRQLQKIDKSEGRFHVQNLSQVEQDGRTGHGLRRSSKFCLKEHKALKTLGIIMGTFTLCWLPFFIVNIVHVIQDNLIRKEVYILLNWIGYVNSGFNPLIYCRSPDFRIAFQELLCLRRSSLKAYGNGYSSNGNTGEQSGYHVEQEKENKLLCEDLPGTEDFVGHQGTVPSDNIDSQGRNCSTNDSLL
Gonadotropin-releasing hormone receptor (Homo sapiens), sequence (P30968 whole entry, looked up): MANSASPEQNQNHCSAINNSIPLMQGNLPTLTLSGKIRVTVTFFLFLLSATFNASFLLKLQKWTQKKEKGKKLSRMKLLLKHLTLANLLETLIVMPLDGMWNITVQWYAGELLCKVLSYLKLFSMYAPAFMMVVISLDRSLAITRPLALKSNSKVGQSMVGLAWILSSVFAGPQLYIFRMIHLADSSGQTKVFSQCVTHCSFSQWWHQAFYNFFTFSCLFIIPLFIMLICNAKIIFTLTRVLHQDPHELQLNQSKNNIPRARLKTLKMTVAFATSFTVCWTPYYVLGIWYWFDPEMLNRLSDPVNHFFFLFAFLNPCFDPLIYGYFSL

| Structure (SMILES) | Potency [1] | Potency [2] | Potency [3] | Potency [4] | Potency [5] | Potency [6] | Potency [7] | Potency [8] | Potency [9] | Potency [10] | Potency [11] | Potency [12] | Potency [13] | Potency [14] | Potency [15] | Potency [16] | Potency [17] | Potency [18] | Potency [19] | Potency [20] |
| --- | --- | --- | --- | --- | --- | --- | --- | --- | --- | --- | --- | --- | --- | --- | --- | --- | --- | --- | --- | --- |
| CCOc1ccccc1C(N)=O | inactive | inactive and 33.5 µM (active) | inactive | inactive | inactive | inactive | inactive | inactive | inactive | inactive | inactive | inactive | inactive | inactive | inactive | inactive | inactive | inactive | inactive | – |
| O=C(Nc1ccc([N+](=O)[O-])cc1)Nc1ccc([N+](=O)[O-])cc1 (tested in a mixture with another compound) | inactive | inactive | inactive | inactive | inactive | inactive | inactive | inactive | inactive | inactive | inactive | inactive | inactive | inactive | inactive | inactive | inactive | inactive | inactive | – |
| Cc1ccc(Nc2ccc(O)c3c2C(=O)c2ccccc2C3=O)cc1 | inactive | inactive | inactive | inactive | inactive | inactive | inactive | inactive | inactive | inactive | inactive | inactive | inactive | inactive | inactive | inactive | inactive | inactive | inactive | – |
| CC(=O)c1ccc(O)c(C(N)=O)c1 | inactive | inactive | inactive | inactive | inactive | inactive | inactive | inactive | inactive | inactive | inactive | inactive | inactive | inactive | inactive | inactive | inactive | inactive | inactive | – |
| CC1=CC[C@H](CC=O)C1(C)C | inactive | inactive | inactive | inactive | inactive | inactive | inactive | inactive | inactive | inactive | inactive | inactive | inactive | inactive | inactive | inactive | inactive | inactive | – | – |
| Cc1ccc(-c2ccccc2)cc1 | inactive | inactive | inactive | inactive | inactive | inactive | inactive | inactive | inactive | inactive | inactive | inactive | inactive | inactive | inactive | – | inactive | inactive | inactive | inactive |
| CC(O)Cn1cnc2c1c(=O)n(C)c(=O)n2C (stereo not given) | inactive | inactive | inactive | inactive | inactive | inactive | inactive | inactive | inactive | inactive | inactive | inactive | inactive | inactive | – | inactive | inactive | inactive | inactive | inactive |
| CN1N=C(C(N)=O)CCC1=O | inactive | inactive | inactive | inactive | inactive | inactive | inactive | inactive | inactive | inactive | inactive | inactive | inactive | inactive | – | inactive | inactive | inactive | inactive | inactive |
| O=CC1CC1 | inactive | inactive | inactive | inactive | inactive | inactive | inactive | inactive | inactive | inactive | inactive | inactive | inactive | inactive | – | inactive | inactive | inactive | inactive | inactive |
